PubChem BioAssay (NCATS)
Inconclusive results are not listed. A call without a number means that no potency is given here. Calls of active or inactive are those of the source. Unless noted, calls follow the shape of the dose curve; as a rule, active = well fitted curve in the direction sought with a large enough effect; inconclusive = small, poorly fitted or top-dose-only effect, or another doubt; inactive = no such curve, though single readings can be large; an effect the other way counts as inactive or inconclusive.

Key:
[1] = Cellular Toxicity (caspase-3) N2a (AID 665);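 also: compound exposure lasted 16 h at 37 °C before readout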
Summary of the method: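 N2a cells, 1500/well, 5 h settle at 37 °C; cpd 16 h, 37 °C; Caspase-Glo 3/7, 1 h RT; luminescence. Norm: DMSO = 0, 10 uM staurosporine = 100%. AC50, Hill fit.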

[2] = Cellular Toxicity (caspase-3) NIH 3T3 (AID 666)
Summary of the method: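 Luminescence from aminoluciferin released by caspase-3/7 cleavage of a peptide substrate served as read-out. Mouse fibroblast NIH 3T3 cells were exposed to compounds over a concentration range for 16 hours, and AC50 values came from standard Hill modelling.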

[3] = Cellular Toxicity (caspase-3) Renal Proximal Tubule (AID 667);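 also: cells exposed to compound for 16 hours at 37 °C before detection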
Summary of the method: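 Caspase-Glo 3/7 read-out, rat primary kidney proximal tubule cells. Compound exposure 16 h, 37 °C; detection after 1 h at RT. Activity scaled to DMSO and 10 uM staurosporine.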

[4] = biological target: Cytochrome P450 3A4 (Homo sapiens) (UniProt P08684); test: qHTS Assay for Inhibitors and Substrates of Cytochrome P450 3A4 (AID 884); also: nearly all actives have a fitted effect of over 50% in size; also: potency is read from the fitted curve at half-maximal effect
Summary of the method: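 20 nM human CYP3A4 with 25 uM Luciferin-PPXE (at KM) in 200 mM KPO4, preincubated 10 min with compound; NADPH regeneration started a 60 min RT reaction. Luciferin detected by luminescence, normalized to 57 uM ketoconazole as full inhibition.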

[5] = Cell Viability - LYMP2-001 (AID 921); also: series mostly up to about 92 µM; nearly all actives have a fitted effect of over 70% in size
Summary of the method: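 A lymphoblastoid cell line of human origin was treated with library compounds across a concentration series for 24 hours, and viable cell number was estimated from ATP-driven luciferase light output. Hill modeling gave AC50.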

[6] = MultiTox-Fluor Cytotoxicity Assay - LYMP1-001 - Dead Cells (AID 946)
Summary of the method: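 LYMP1-001 lymphoblastoid cells (2500/well) treated 16 h at 37 C. Dead-cell protease cleavage of bis-AAF-R110 read at Ex/Em 485/520. Normalized to DMSO and 15 uM tetraoctylammonium bromide; AC50 from Hill fits.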

[7] = Cell Viability - LYMP1-002 - Assay at 16 hr (AID 948)
Summary of the method: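 In this qHTS, lymphoblastoid LYMP1-002 cells (human) receive compounds for 16 hr at 37 C. Viability is taken from CellTiter-Glo ATP luminescence, and AC50 derives from standard Hill fits.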

[8] = MultiTox-Fluor Cytotoxicity Assay - LYMP1-002 - Live Cells (AID 955)
Summary of the method: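 Read-out is live-cell protease activity (cell-permeant GF-AFC substrate, fluorescence Ex/Em=405/510), where a decrease indicates acute toxicity. Human lymphoblastoid cells were treated 16 hours at 37 C in a concentration series, and AC50 values came from standard Hill modelling.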

[9] = MultiTox-Fluor Cytotoxicity Assay - LYMP1-003 - Dead Cells (AID 961); also: nearly all actives have a fitted effect of over 70% in size
Summary of the method: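 LYMP1-003 human lymphoblastoid cells (2500/well) exposed to compound 16 h at 37 C in complete medium; dead-cell protease read with bis-AAF-R110 fluorescence (Ex/Em 485/520) after 60 min at room temperature. Normalized to DMSO and 15 uM tetraoctylammonium bromide; AC50 from Hill fit.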

[10] = MultiTox-Fluor Cytotoxicity Assay - LYMP1-003 - Live Cells (AID 962);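 also: cytotoxic hits lower the live-cell protease signal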
Summary of the method: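 qHTS, 1536-well; 2500 cells/well LYMP1-003; 5 hr 37 C settle; cpd 16 hr 37 C; MultiTox-Fluor reagent 60 min RT; live-cell protease fluor. 405/510; Hill-fit AC50; tetraoctylammonium bromide pos. ctrl.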

[11] = Cell Viability - LYMP1-003 - Assay at 24 hr (AID 963)
Summary of the method: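 Cells seeded at 2500/well, 5 hr at 37 C; compounds added; 24 hr at 37 C; CellTiter-Glo added, 30 min room temperature; luminescence read. Decrease in ATP taken as cytotoxicity, AC50 from Hill modelling.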

[12] = Cell Viability - LYMP1-003 - Assay at 40 hr (AID 964); also: series mostly up to about 92 µM; nearly all actives have a fitted effect of over 60% in size
Summary of the method: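 Cells were seeded at 2500 per well and incubated 5 hr at 37 C. Compounds were added across a concentration series and left 40 hr at 37 C. CellTiter-Glo was added for 30 min at room temperature before luminescence reading.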

[13] = Cell Viability - LYMP2-005 (AID 967); also: series mostly up to about 92 µM
Summary of the method: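 Luciferase-based ATP quantitation served as the viability measure in human lymphoblastoid LYMP2-005 cells exposed to test compounds for 24 h at 37 C in complete culture medium. Potency (AC50) was obtained by fitting concentration-response curves with the Hill equation.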

[14] = Cell Viability - LYMP2-009 (AID 968); also: series mostly up to about 92 µM; nearly all actives have a fitted effect of over 55% in size
[15] = Cell Viability - LYMP2-011 (AID 969); also: nearly all actives have a fitted effect of over 60% in size
Summary of the method: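 2500 cells/well, 5 hr 37 C; compound added, 24 hr 37 C; CellTiter-Glo 30 min RT; luminescence. qHTS concentration-response, Hill-equation AC50. Tetraoctylammonium bromide positive control.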

[16] = Cell Viability - LYMP2-013 (AID 970); also: series mostly up to about 92 µM; nearly all actives have a fitted effect of over 55% in size
Summary of the method: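 qHTS; 2500 lymphoblastoid cells/well; 5 hr 37 C settle; cpd 24 hr 37 C; CellTiter-Glo, 30 min RT; luminescence. AC50 = Hill fit.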

[17] = Cell Viability - LYMP2-017 (AID 972); also: series mostly up to about 92 µM; nearly all actives have a fitted effect of over 55% in size
Summary of the method: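 2500 cells/well, 5 h 37 C; cpd 24 h 37 C in complete medium; CellTiter-Glo, 30 min RT; luminescence (ATP). AC50 via Hill fit, qHTS.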

[18] = Cell Viability - LYMP2-019 (AID 973); also: nearly all actives have a fitted effect of over 55% in size
Summary of the method: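 Luminescent ATP read-out (CellTiter-Glo, 30 min room temperature) served as the viability measure after 24 hr treatment of lymphoblastoid cells at 37 C. Concentration-response data were fitted to the Hill equation for AC50.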

[19] = Cell Viability - LYMP2-021 (AID 974)
Summary of the method: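 Plate 2500 lymphoblastoid cells per well and incubate 5 hr at 37 C. Add compounds over a concentration range and incubate 24 hr at 37 C. Add CellTiter-Glo, wait 30 min at room temperature, read luminescence.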

[20] = qHTS assay for small molecule antagonists of the retinoid-related orphan receptor gamma (ROR-gamma) signaling pathway - cell viability counter screen (AID 720652; active = well fitted curve in the direction sought with a large enough effect in the repeat runs; an effect the other way counts as inactive or inconclusive;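 also: series mostly up to about 92 µM; compound exposure lasted 16 hr before ATP read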)
Summary of the method: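 Luminescence from CellTiter-Glo after 30 min at room temperature reported cellular ATP as the cytotoxicity measure. Cells were the CHO reporter line with doxycycline-induced ROR-gamma expression, exposed to compound for 16 hr at 37 C.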

Chain of Cytochrome P450 3A4 (Homo sapiens) (P08684 whole entry, looked up): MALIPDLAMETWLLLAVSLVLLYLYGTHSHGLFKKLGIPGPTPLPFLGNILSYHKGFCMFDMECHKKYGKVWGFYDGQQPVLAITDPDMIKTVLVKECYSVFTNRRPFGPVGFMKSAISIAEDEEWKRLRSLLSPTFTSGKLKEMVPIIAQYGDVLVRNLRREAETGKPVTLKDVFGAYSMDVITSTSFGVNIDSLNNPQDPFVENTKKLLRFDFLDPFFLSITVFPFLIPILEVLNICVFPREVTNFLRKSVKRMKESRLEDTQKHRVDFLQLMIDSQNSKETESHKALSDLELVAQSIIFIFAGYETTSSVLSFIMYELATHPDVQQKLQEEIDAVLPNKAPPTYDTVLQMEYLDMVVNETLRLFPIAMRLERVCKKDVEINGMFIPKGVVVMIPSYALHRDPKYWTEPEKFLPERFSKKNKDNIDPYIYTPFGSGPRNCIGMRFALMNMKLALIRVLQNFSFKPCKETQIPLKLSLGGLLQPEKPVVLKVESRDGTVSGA

| Compound | outcome [1] | outcome [2] | outcome [3] | Potency [4] | Potency [5] | Potency [6] | Potency [7] | Potency [8] | Potency [9] | Potency [10] | Potency [11] | Potency [12] | Potency [13] | Potency [14] | Potency [15] | Potency [16] | Potency [17] | Potency [18] | Potency [19] | Potency [20] |
| --- | --- | --- | --- | --- | --- | --- | --- | --- | --- | --- | --- | --- | --- | --- | --- | --- | --- | --- | --- | --- |
| O=C1CCc2ccccc2O1 | inactive | inactive | inactive | inactive | inactive | inactive | inactive | inactive | inactive | inactive | inactive | inactive | inactive | inactive | inactive | inactive | inactive | inactive | inactive | inactive |
| O=S(=O)(O)c1ccccc1 | inactive | inactive | inactive | inactive | inactive | inactive | inactive | inactive | inactive | inactive | inactive | inactive | inactive | inactive | inactive | inactive | inactive | inactive | inactive | inactive |
| O[C@@H]([C@H](O)[C@@H](O)CBr)[C@@H](O)CBr | inactive | inactive | inactive | inactive | inactive | inactive | inactive | inactive | inactive | inactive | inactive | inactive | inactive | inactive | inactive | inactive | inactive | inactive | inactive | inactive |
| O=c1cc(-c2cccc(O)c2)oc2c(O)c(O)ccc12 |  |  |  | 15.8 µM (active) |  |  |  |  |  |  |  |  |  |  |  |  |  |  |  |  |
| O=C(O)c1ccccc1C(c1ccc(O)cc1)c1ccc(O)cc1 | inactive | inactive | inactive | inactive | inactive | inactive | inactive | inactive | inactive | inactive | inactive | inactive | inactive | inactive | inactive | inactive | inactive | inactive | inactive | inactive |
| c1ccc2scnc2c1 | inactive | inactive | inactive |  | inactive | inactive | inactive | inactive | inactive | inactive | inactive | inactive | inactive | inactive | inactive | inactive | inactive | inactive | inactive | inactive |
| Cc1c(N=C=O)cccc1N=C=O | inactive | inactive | inactive |  | inactive | inactive | inactive | inactive | inactive | inactive | inactive | inactive | inactive | inactive | inactive | inactive | inactive | inactive | inactive | inactive |
| Nc1nc(-c2ccc(Cl)c(Cl)c2)c(-c2ccncc2)s1 |  |  |  | 0.794 µM (active) |  |  |  |  |  |  |  |  |  |  |  |  |  |  |  |  |
| Cc1ccccc1C | inactive | inactive | inactive | inactive | inactive | inactive | inactive | inactive | inactive | inactive | inactive | inactive | inactive | inactive | inactive | inactive | inactive | inactive | inactive | inactive |
| Nc1ccc(S(=O)(=O)O)cc1 | inactive | inactive | inactive | inactive | inactive | inactive | inactive | inactive | inactive | inactive | inactive | inactive | inactive | inactive | inactive | inactive | inactive | inactive | inactive | inactive |
| COC(=O)CCCCC(=O)OC | inactive | inactive | inactive | inactive | inactive | inactive | inactive | inactive | inactive | inactive | inactive | inactive | inactive | inactive | inactive | inactive | inactive | inactive | inactive | inactive |
| O=C(O)c1ccc(O)cc1O | inactive | inactive | inactive | inactive | inactive | inactive | inactive | inactive | inactive | inactive | inactive | inactive | inactive | inactive | inactive | inactive | inactive | inactive | inactive | inactive |
